In PubChem BioAssay (NCI) one finds growth data, which are given here for eight compounds.

This is part of a sample that, as a whole, favours compounds with a hit. Of some 83,000 tested, about 20% had one in any assay.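 Compound tested at a single concentration for 48 hours in 96-well plates; a percent growth value below 10 was scored as active.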 Values without a mark were called inactive. Calls of active or inactive are those of the source.

What all share (assay): NCI-60 one-dose screen, 48 h (100 = growth as untreated, 0 = no growth, -100 = all killed)
One assay deals with HCT-15 colon. The settings on record: 10 µM unless noted.
The test system of a further assay is HT29 colon. The note with it: 10 µM unless noted.
The test system of a further assay is SNB-75 CNS. The settings on record: 10 µM unless noted.
For the next assay, the system named is SNB-19 CNS. The note with it: 10 µM unless noted.
Another assay concerns U251 CNS. The note with it: 10 µM unless noted.
The test system of the next assay is PC-3 prostate. The note with it: 10 µM unless noted.
In the next assay the test system is SK-MEL-5 melanoma. The settings on record: 10 µM unless noted.
The test system of a further assay is UACC-62 melanoma. The settings on record: 10 µM unless noted.
A further assay deals with LOX IMVI melanoma. The note with it: 10 µM unless noted.
In a further assay the test system is SK-MEL-28 melanoma. The settings on record: 10 µM unless noted.
A further assay concerns EKVX NSCLC. The settings on record: 10 µM.
The subject of a further assay is SN12C renal. The settings on record: 10 µM unless noted.
In the next assay the test system is UO-31 renal. The settings on record: 10 µM unless noted.
Another assay relates to TK-10 renal. The note with it: 10 µM unless noted.
Another assay deals with ACHN renal. The settings on record: 10 µM unless noted.
The test system of a further assay is CAKI-1 renal. The note with it: 10 µM unless noted.
The test system of another assay is A498 renal. The note with it: 10 µM unless noted.
The next assay concerns CCRF-CEM leukemia. The settings on record: 10 µM.
The subject of the next assay is MOLT-4 leukemia. The settings on record: 10 µM unless noted.
In a further assay the test system is SK-MEL-2 melanoma. The note with it: 10 µM unless noted.

For the compound `C/C=C/C/C=C/[C@H](C)C[C@H](O)[C@@H]1C[C@@H]2O[C@H]2/C=C/[C@@H]2OC(C)(C)O[C@H]2/C=C/C[C@H](C)CC(=O)O1`, the growth in the assay with HCT-15 colon is 19.7%; with HT29 colon, 28.1%; with SNB-75 CNS, 36.3%; with SNB-19 CNS, 62.2%; in the assay on U251 CNS it was 30%; in the assay with PC-3 prostate, 57.8%. The growth with SK-MEL-5 melanoma is 31%; with UACC-62 melanoma it was 8.91% (active); in the assay on LOX IMVI melanoma, 44.3%; in the assay with SK-MEL-28 melanoma, 59.3%; with EKVX NSCLC it was 67.2%; in the assay on SN12C renal, 38.2%. The growth is 5.37% (active) in the assay with UO-31 renal; 18.8% in the assay with TK-10 renal; 38.4% in the assay on ACHN renal; 19.2% in the assay on CAKI-1 renal; 96.5% in the assay with A498 renal; 24.7% with CCRF-CEM leukemia. Besides, the growth in the assay on MOLT-4 leukemia was 34.6%.
As for `COc1cc(-c2nn(-c3ccc(NC(=O)Nc4ccc(Cl)c(Cl)c4)cc3)cc2-c2ccncc2)ccc1Cl`, the growth is 28.9% in the assay on HCT-15 colon; 18.1% in the assay with HT29 colon; 25% with SNB-75 CNS; 36.9% in the assay with SNB-19 CNS; 24.3% in the assay with U251 CNS; 16.9% with PC-3 prostate. Moreover, the growth in the assay with SK-MEL-5 melanoma is 48%; in the assay on UACC-62 melanoma it was 32.8%; with LOX IMVI melanoma, 20.1%; with SK-MEL-28 melanoma it was 41.5%; in the assay on EKVX NSCLC, 33.6%; in the assay with SN12C renal, 43.4%. Also, the growth in the assay on UO-31 renal is 33.4%; in the assay with TK-10 renal, -12.6% (active); with ACHN renal, 20.9%; in the assay with CAKI-1 renal, 30.2%; in the assay on A498 renal it was 38.7%; with CCRF-CEM leukemia, 11.7%. For the same compound, the growth in the assay on MOLT-4 leukemia was 9.31% (active).
Turning to `COc1ccc(/C=C2\CCCC3=C2N=C2SC=NN2C3c2ccc(OC)c(OC)c2)cc1OC` (centres undefined), the growth was 34.2% in the assay with HCT-15 colon; 14.4% in the assay on HT29 colon; 40.1% in the assay on SNB-75 CNS; 68.6% with SNB-19 CNS; 30.2% with U251 CNS; 67.9% in the assay with PC-3 prostate. Further, the growth was 30.8% with SK-MEL-5 melanoma; 38.1% with UACC-62 melanoma; 9.24% (active) in the assay on LOX IMVI melanoma; 66% with SK-MEL-28 melanoma; 109% with SK-MEL-2 melanoma; 40.7% in the assay with SN12C renal. Moreover, the growth is 40% with UO-31 renal; 37.4% in the assay with ACHN renal; 32.5% with CAKI-1 renal; 42.8% with A498 renal; 7.48% (active) with CCRF-CEM leukemia; 54.7% with MOLT-4 leukemia.
`CC(C)(C)c1cc(C[P+](c2ccc(Cl)cc2)(c2ccc(Cl)cc2)c2ccc(Cl)cc2)cc(C(C)(C)C)c1O`: the growth was 99.1% in the assay with HCT-15 colon; 56.9% in the assay with HT29 colon; 87.2% in the assay with SNB-75 CNS; 98% in the assay on SNB-19 CNS; 85.4% with U251 CNS; 70% in the assay with PC-3 prostate. Moreover, the growth in the assay on SK-MEL-5 melanoma was 85.8%; in the assay on UACC-62 melanoma, 81.6%; in the assay with LOX IMVI melanoma it was 92.6%; in the assay with SK-MEL-28 melanoma, 88%; with SK-MEL-2 melanoma, 76.2%; in the assay on SN12C renal, 91.6%. Besides, the growth in the assay on UO-31 renal was 64.4%; in the assay with ACHN renal, 98.7%; in the assay with A498 renal it was 98.5%; in the assay with MOLT-4 leukemia it was 35.7%.
With `COc1cc(-c2nn(-c3ccc(NC(=O)c4ccc(Cl)c(C(F)(F)F)c4)cc3)cc2-c2ccncc2)ccc1Cl`, the growth was -44.1% (active) with HCT-15 colon; -75.5% (active) with HT29 colon; -7.6% (active) in the assay on SNB-75 CNS; 32.9% in the assay on SNB-19 CNS; 22.2% in the assay on U251 CNS; 2.37% (active) with PC-3 prostate. The growth in the assay with SK-MEL-5 melanoma is -93.3% (active); in the assay on UACC-62 melanoma it was -0.867% (active); in the assay with LOX IMVI melanoma it was 21.6%; in the assay on SK-MEL-28 melanoma, 35.7%; in the assay with EKVX NSCLC it was 24.3%; in the assay with SN12C renal, 52.7%. Besides, the growth in the assay on UO-31 renal is 16.3%; with TK-10 renal it was 6.27% (active); in the assay with ACHN renal, 18.2%; in the assay on CAKI-1 renal it was -16.7% (active); with A498 renal, 31.9%; in the assay with CCRF-CEM leukemia it was 6.52% (active). In addition, the growth with MOLT-4 leukemia was 3.94% (active).
On to `N#CCc1ncc(-c2ccc(C(F)(F)F)cc2)c(NC2CCCCCC2)n1`, for which the growth in the assay on HCT-15 colon was 22.1% [100 µM]; in the assay on HT29 colon it was 14% [100 µM]; with SNB-75 CNS, 52.5% [100 µM]; in the assay with SNB-19 CNS, 45.2% [100 µM]; with U251 CNS, 22.4% [100 µM]; with PC-3 prostate, -3.13% [100 µM] (active). In addition, the growth in the assay with SK-MEL-5 melanoma was 22.9% [100 µM]; in the assay on UACC-62 melanoma, 42.1% [100 µM]; with LOX IMVI melanoma, 25% [100 µM]; in the assay on SK-MEL-28 melanoma, 65.8% [100 µM]; in the assay with SK-MEL-2 melanoma it was -22.1% [100 µM] (active); in the assay on SN12C renal it was 30.4% [100 µM]. In addition, the growth with UO-31 renal was 29.8% [100 µM]; in the assay on TK-10 renal, 61.2% [100 µM]; in the assay on ACHN renal, 18.4% [100 µM]; with A498 renal it was 1.91% [100 µM] (active); with MOLT-4 leukemia, -4.66% [100 µM] (active).
Turning to `O=C(CCC(=O)N(CCO)CCO)N(CCO)CCO`, the growth with HCT-15 colon is 94.9%; in the assay with HT29 colon, 98.6%; in the assay on SNB-75 CNS, 94%; with SNB-19 CNS, 108%; with U251 CNS, 105%; with PC-3 prostate, 100%. For the same compound, the growth in the assay with SK-MEL-5 melanoma was 114%; with UACC-62 melanoma it was 109%; in the assay with LOX IMVI melanoma it was 101%; in the assay on SK-MEL-28 melanoma it was 106%; in the assay with SK-MEL-2 melanoma, 102%; in the assay on UO-31 renal, 86%. Moreover, the growth is 99.5% in the assay with TK-10 renal; 107% with ACHN renal; 93.3% with CAKI-1 renal; 120% in the assay with A498 renal; 90.8% in the assay on MOLT-4 leukemia.
As for `O=C(Nc1ccc(-n2cc(-c3ccncc3)c(-c3ccc(Cl)c(O)c3)n2)cc1)c1cc(C(F)(F)F)cc(C(F)(F)F)c1`, the growth in the assay on HCT-15 colon was 27.8%; with HT29 colon it was 11.1%; with SNB-75 CNS, 12.2%; in the assay with SNB-19 CNS it was 72.5%; in the assay on U251 CNS it was 54.3%; in the assay with PC-3 prostate it was 72.1%. The growth is 55.8% with SK-MEL-5 melanoma; 68.5% with UACC-62 melanoma; 53.1% with LOX IMVI melanoma; 45.9% in the assay on SK-MEL-28 melanoma; 97.4% in the assay with EKVX NSCLC; 74.7% with SN12C renal. Further, the growth is 67.5% with UO-31 renal; 65.4% with TK-10 renal; 54.3% in the assay on ACHN renal; 60.4% in the assay on CAKI-1 renal; 87.7% in the assay on A498 renal; 72.9% in the assay on CCRF-CEM leukemia. Also, the growth with MOLT-4 leukemia was 55.6%.
